# Mtb FBA inh: Mtb FBA enzyme inhibitors, primary screen, biochemical, fluorescence, strain H37Rv; Fructose-bisphosphate aldolase (Mycobacterium tuberculosis (strain ATCC 25618 / H37Rv)), …; 2.3% of 360,000 active; inhibition, % at 1 µM; purified M. tuberculosis FBA, fluorescence read-out; in the data active = inhibition above about 27%
# Target sequence (P9WQA3 whole entry, looked up): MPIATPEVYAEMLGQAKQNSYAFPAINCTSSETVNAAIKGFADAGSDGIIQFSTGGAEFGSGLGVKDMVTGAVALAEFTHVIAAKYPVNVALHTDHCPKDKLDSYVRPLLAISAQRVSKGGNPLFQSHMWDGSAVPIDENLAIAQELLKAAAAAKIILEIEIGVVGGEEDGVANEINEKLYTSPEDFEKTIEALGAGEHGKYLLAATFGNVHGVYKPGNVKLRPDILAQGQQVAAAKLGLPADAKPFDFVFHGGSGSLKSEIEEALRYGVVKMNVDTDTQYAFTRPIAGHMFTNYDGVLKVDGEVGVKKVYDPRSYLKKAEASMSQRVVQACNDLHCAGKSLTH
# Anthrax LF prot: Bacillus anthracis LF protease inhibitors, primary screen, biochemical, multiplex microsphere, MLPCN library. multiplex microsphere protease cleavage assay. inhibition, % at 10 µM. 0.12% of 360,000 active. AID 588501, 2011
# Bead autofluor: flagged as autofluorescent in microsphere protease counterscreen | compound autofluorescence counterscreen, microsphere flow cytometry; active compounds read high | fluorescence intensity (no concentration beside the values) | 3.1% of 360,000 active | AID 624483; in the data active = fluorescence intensity above about 16000; inconclusive = no clear call, values can overlap the other calls
# BoNT-A LC inh2: BoNT/A light chain protease inhibitors, primary screen, biochemical, flow cytometry, MLPCN library; Botulinum neurotoxin type A light chain protease (Clostridium botulinum A str. ATCC 3502); 0.17% of 360,000 active; inhibition, % at 10 µM; multiplex microsphere protease substrate cleavage
# GDH-TPI counter: GDH-TPI coupling enzyme inhibitors, primary screen, artefact control for M. tuberculosis FBA inhibitor project, biochemical, absorbance, full deck; GDH-TPI coupled enzyme counterscreen, NADH absorbance; inhibition, % at 4.8 µM; 1.2% of 360,000 active; in the data active = inhibition above about 30%
# BoNT F protease: BoNT/F light chain protease inhibitors, primary screen, biochemical, flow cytometry, MLPCN library. inhibition, % at 10 µM. Botulinum neurotoxin type F light chain protease (Clostridium botulinum). Multiplex microsphere protease cleavage assay. 0.22% of 360,000 active; in the data active = inhibition above about 35%, passing the limit was not always enough; inconclusive = no clear call, values can overlap the other calls
# Numbers stand for hits; i = inactive; ? = inconclusive; nt = no result given; + = active, no number. Hits are enriched below; roughly 6.7% of the tested compounds scored in any of these assays. Rule as the data show it, unless noted: active = inhibition above about 30%; inconclusive = no clear call, values can overlap the other calls; inactive = below that.
SMILES,Mtb FBA inh,Anthrax LF prot,Bead autofluor,BoNT-A LC inh2,GDH-TPI counter,BoNT F protease
O=S(=O)(c1cccc2nonc12)N1CCCCC1,i,i,?,i,i,i
CCc1c(O)nc2ccccn2c1=O,i,i,i,i,i,i
Cc1ccc(C(=O)OCC(=O)N(CCc2ccccc2)Cc2ccccc2)cc1S(=O)(=O)N1CCOCC1,i,i,i,i,i,i
O=C(N/N=C/c1cccs1)c1c[nH]c2ccccc12,i,i,i,i,38,i
CCOC(=O)N1CCC(NC(=O)c2ccc3c(c2)N(C)CCS3)CC1,114,i,i,i,i,i
COc1ccc(/C=C/C(=O)c2ccoc2)cc1,i,i,i,i,37.6,i
CCOC(=O)CN1C(=O)C(O)(CC(=O)c2cccc(OC)c2)c2ccccc21 (stereo not drawn),i,i,23744,i,i,i
CCc1nn2c(=O)cc(COc3ccc(/C=C4\C(=N)N5N=C(C)SC5=NC4=O)cc3)nc2s1,i,i,i,i,i,i
COc1ccc(-n2c(/C=C/c3ccc(O)cc3)nc3ccccc3c2=O)cc1,i,nt,nt,nt,57.1,nt
CC(=O)c1cnc(Nc2cccc(Cl)c2Cl)s1,i,i,i,i,i,i
CC(=O)c1ccc(N2CCN(C(=O)CCCn3c(=O)[nH]c4ccc(Br)cc4c3=O)CC2)cc1,i,i,i,i,32,i
Cc1cc(/C=C2/C(=O)NN(c3ccccc3)C2=O)c(C)n1-c1ccc(O)cc1,i,i,i,i,i,i
Cc1ccc2c(c1)nnn2C1CCN(CC(=O)N2c3ccccc3CC2C)CC1 (stereo not drawn),i,i,i,i,i,i
CCC(CC)C(=O)Nc1cccc(S(=O)(=O)c2cccc(NC(=O)C(CC)CC)c2)c1,i,i,16846,i,i,i
COCc1cc(C)nc(Nc2ccccc2C)c1C#N,i,i,20149,?,i,i
O=C(N/N=C/c1ccc(Br)s1)c1ccccc1[N+](=O)[O-],i,i,i,i,38,i
CN1/C(=C\C(=O)c2cccc([N+](=O)[O-])c2)Sc2ccccc21,i,i,i,i,i,i
CC1(C)Cc2c(c(N3CCOCC3)nc3sc4c(NCc5ccccc5)nnnc4c23)CS1,i,i,23609,i,i,i
CCC(=O)NC(=S)Nc1c(C)cc(Br)cc1C,i,i,i,i,i,i
Cc1ccc(S(=O)(=O)c2cc3ccc(O)cc3oc2=O)cc1C,+,i,i,i,i,i
CCOC(=O)CC(=O)c1sc2c(c1N)c(=O)[nH]c(=O)n2-c1ccc(OC)cc1,i,i,i,i,i,i
O=C(O)c1ccc(N/N=C/c2ccc3nccnc3c2)cc1,i,i,i,i,i,i
Cc1noc(C)c1CSc1nc2ccccc2n1C,i,i,i,i,i,i
Cc1c(C(=O)NCc2ccccn2)sc2nc(-c3ccc(F)cc3)cn12,i,i,19364,i,i,i
COc1ccc(/C=[N+](\[O-])C2N(c3ccccc3)C(=S)SC2(C)C)cc1OC (stereo not drawn),i,i,i,i,32.4,i
SMILES,Mtb FBA inh,Anthrax LF prot,Bead autofluor,BoNT-A LC inh2,GDH-TPI counter,BoNT F protease
CCOC(=O)CSc1nc2ccc(NC(=O)CSc3nnnn3Cc3ccccc3)cc2s1,i,i,20885,i,i,i
COc1ccc(CNC(=O)C(c2cccs2)N(C(=O)c2csnn2)C2CC2)cc1 (stereo not drawn),i,i,24268,i,i,i
N#C/C(=C(/O)c1cc2ccccc2o1)c1nc2ccccc2s1,i,i,i,i,i,i
Nc1cccc(-c2nc3ccc(N)cc3s2)c1,163.9,i,i,i,i,i
CC1CC(=O)C2=C(C1)OC(N)=C(C#N)C2c1coc2ccccc2c1=O (stereo not drawn),i,i,i,i,i,i
N#CCCn1cc(C(=O)Nc2ccc([N+](=O)[O-])cc2)c(-c2ccccc2)n1,i,i,i,i,37.5,i
Cc1cc(-c2sccc2C)nc(-n2cccc2)n1,i,i,i,i,i,i
Cc1noc(/C=C/N(C)C)c1S(=O)(=O)N1CCC(C(=O)NC(C)(C)C)CC1,i,i,i,i,41,i
Cc1cc(N2CCOCC2)nc2ccccc12,i,i,i,i,i,i
O=C(NCCc1ccccc1)c1nc2nc(-c3cccs3)cc(C(F)(F)F)n2n1,+,i,i,i,31,i
CNc1cncc(-c2cccc(O)c2)n1,199.7,i,i,i,i,i
CCCc1cc(C(=O)N/N=C/c2ccc(CC)s2)c2ccccc2n1,i,i,i,i,i,i
CCOCCCNC(=O)c1c[nH]c2ccc(C)cc2c1=O,i,i,22538,i,i,i
Cc1ccc(-c2ccc(S(=O)(=O)N3CCN(C)CC3)cc2)cc1,i,i,21880,i,i,i
Cc1ccc(NC(=O)C2CCCN2C(=O)Oc2ccccc2)cc1C (stereo not drawn),i,i,17854,i,i,i
O=C(Nc1c(Cl)cc(Cl)cc1-c1nc2ccccc2s1)c1ccc(Br)o1,i,i,17431,?,i,i
N#CCSc1nc2cc(C(=O)N3CCC(C(N)=O)CC3)ccc2c2nc3ccccc3n12,i,i,20618,i,31.5,i
O=C(COC(=O)c1ccc2c(c1)OCO2)NCc1ccc2c(c1)OCO2,i,i,?,i,i,i
Cc1ccc(C(=O)CCC2CCCC2=O)cc1 (stereo not drawn),i,i,i,i,i,i
Cc1ccc(S(=O)(=O)c2cc(C#N)c(=O)[nH]c2N)cc1,i,i,i,i,i,i
COc1ccc(CCNC(=O)COc2cc(=O)n(C)c3ccccc23)cc1OC,i,i,i,i,i,i
CCOC(=O)c1oc2nc(C(C)C)c3c(c2c1N)CCC3,124,i,i,i,i,i
CCN(C(=O)c1cc2ccccc2oc1=O)c1cccc(C)c1,i,i,20635,i,i,i
CC1CC(C)(C)NC2(CCCC2)N1 (stereo not drawn),i,i,i,i,i,i
Cn1c(=O)c2c(nc(N3CCCCC3)n2CCSc2nc3ccccc3s2)n(C)c1=O,i,i,16274,i,i,i
CC(=O)N=c1c(C#N)cc2c(=O)n3cccc(C)c3nc2n1Cc1ccco1,+,i,i,i,i,i
Cn1c(=O)[nH]c(=O)c2c1nc(N1CCOCC1)n2CC(O)COc1ccccc1 (stereo not drawn),i,i,i,i,i,i
CCCCN1CN(S(=O)(=O)c2ccc(OC)cc2)c2nc3ccccc3nc21,i,i,i,i,i,i
CS(=O)(=O)N1CCN(C(=O)c2ccccc2)C1,i,i,16660,i,i,i

# Screening results as filed in PubChem.
